Bioassay records: PubChem, National Center for Advancing Translational Sciences (NCATS)
ATXN2 expr inh: Primary qHTS for Inhibitors of ATXN expression; Potency, µM (doses to about 57 µM), without a hit: top-dose activity change, negative = inhibition, hits mostly inhibitors; HEK-293 ATXN2-luciferase reporter, luminescence, 24 h; actives 0.72% (n = 360,000); further: on the % scale 0 is the no-effect control and ±100 the full control effect; nearly all actives have a fitted effect of over 55% in size
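ATXN2-luciferase reporter cells (luciferase flanked by upstream and downstream ATXN2 gene portions) were treated 24 h at 37 °C with compounds at up to 57 uM. SteadyGlo luminescence gave expression; GF-AFC fluorescence gave viability.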
TGFb SMAD3 inh: qHTS for Inhibitors of TGF-b; HepG2 CAGA-GFP TGF-b/SMAD3 reporter, GFP fluorescence, 18 h; TGF-beta stimulated, 500 pg/mL final; Potency, µM (titrated, usually from 46.1 µM), inactives show at the top dose activity, negative = inhibition, actives largely listed as inhibitors; actives 1.2% (n = 410,000); further: on the % scale 0 is the no-effect control and ±100 the full control effect; nearly all actives have a fitted effect of over 65% in size
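HEPG2 CAGA-GFP reporter cells (1000/well, DMEM with 1% FBS) received compounds, then recombinant TGF-beta at 500 pg/mL final for 18 hours at 37 degrees C. Per-cell GFP summed per well was normalised to unstimulated and stimulated DMSO controls before curve fitting.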
DT40 TDP1 no CPT: qHTS for Inhibitors of human tyrosyl-DNA phosphodiesterase 1 (TDP1): qHTS in cells in absence of CPT. DT40 Tdp1-/- hTDP1 cells, no CPT, ATP luminescence, 48 h. Potency, µM (top dose mostly 46.2 µM), for inactives: top-dose activity change, negative = growth inhibition, most hits filed as inhibitors. actives 15% (n = 420,000). AID 686978, 2013; further: on the % scale 0 is the no-effect control and ±100 the full control effect; nearly all actives have a fitted effect of over 55% in size
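Cells were dispensed at 400 per well, compounds added by pin tool, plates incubated ≥48 hr at 37 °C, then CellTiter-Glo added for 30 min at room temperature before luminescence reading. Line: DT40 Tdp1-/- complemented with hTDP1; camptothecin omitted.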
ATXN viability: Viability Counterscreen for Primary qHTS for Inhibitors of ATXN expression. AID 651635, 2014. actives 0.49% (n = 400,000). Potency, µM (titrated, usually from 56.7 µM), usual class: cytotoxic. S2 cells (HEK-293 line with an ATXN2-luciferase reporter) viability, CellTiter-Fluor protease fluorescence, 24 h; further: nearly all actives have a fitted effect of over 40% in size
DT40 TDP1 CPT: qHTS for Inhibitors of human tyrosyl-DNA phosphodiesterase 1 (TDP1): qHTS in cells in presence of CPT. chicken DT40 Tdp1-/-;hTDP1 cells + 20 nM CPT, ATP luminescence, 48 h. Potency, µM (series often up to 46.2 µM), without a hit: at the highest dose activity change, negative = growth inhibition, actives largely listed as inhibitors. actives 12% (n = 420,000). AID 686979, 2013; further: on the % scale 0 is the no-effect control and ±100 the full control effect; nearly all actives have a fitted effect of over 55% in size
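Chicken DT40 Tdp1-/- cells complemented with human TDP1, 400 cells/well, exposed to compounds plus 20 nM camptothecin for at least 48 h at 37 C; viability read as ATP content by CellTiter-Glo luminescence.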
HepG2 tox: qHTS for Inhibitors of TGF-b: Cytotox Counterscreen | HepG2 CAGA-GFP viability, ATP luminescence, 18 h | Potency, µM (highest dose often 46.1 µM), without a hit: at the top dose activity change, negative = cytotoxicity, usual class: cytotoxic | actives 0.76% (n = 410,000) | AID 588856, 2011
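HepG2 CAGA-GFP cells (1000/well, DMEM with 1% FBS) received compound, then TGF-beta at 500 pg/mL final, and were incubated 18 hours at 37 degrees C. Viability was read by CellTiter-Glo luminescence. Media-only wells were set as complete cell-killing and DMSO as no toxicity.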
The depositor's hits bear a star; i = inactive; ? = inconclusive; nt = not tested or not shown; ! = a repeat was not active; [ ] = dose if it differs, or a comment. A selection: hits, their analogues and other compounds. The true share with any hit is near 17%. The call rests on the fitted dose curve; in most records, active means well fitted curve in the direction sought with a large enough effect; inconclusive means small, poorly fitted or top-dose-only effect, or another doubt; inactive means no such curve, though single readings can be large; an effect the other way counts as inactive or inconclusive. Potency means the concentration at half of the fitted maximal effect.

SMILES	ATXN2 expr inh	TGFb SMAD3 inh	DT40 TDP1 no CPT	ATXN viability	DT40 TDP1 CPT	HepG2 tox
O=C(CNC(=S)N(Cc1ccccc1)Cc1cccs1)NCc1ccc(F)cc1	-7%	14%	?	i	-30%	-3%
COc1ccc2oc(=O)c(-c3csc(Nc4cccc(O)c4)n3)cc2c1	32%	?	16µM*	i	?	15%
CCCN1C(=O)c2cc(C(=O)Nc3ccccc3OC)ccc2C1Nc1ccccc1OC (stereo not given)	-17%	-1%	?	i	?	-4%
CCS(=O)(=O)Nc1cc(-c2nc3cccnc3s2)ccc1C	86%	-1%	26µM*	i	?	-27%
Cc1ccc2nc(-c3cccc(NC(=O)c4cccc5c(Cl)cccc45)c3)oc2c1	21%	-2%	?	i	?	0%
Cn1c2ccccc2c2cc(/C=N/NC(=O)c3cc(O)cc(O)c3)ccc21	-13%	?	?	i	?	-21%
CC(C(=O)NC1CCCc2ccccc21)N1CCN(c2ccc(F)cc2)CC1 (stereo not given)	-5%	-9%	16µM*	i	?	-2%
N#CC1=C(N)NC(SCc2ccc(Br)cc2)=C(C#N)C12CCCCC2	0%	?	?	?	?	-21%
Cc1ccc(CCNC(=O)Cn2nc(-c3ccc(C)cc3)ccc2=O)cc1	nt	?	?	nt	?	-28%
Cc1ccc(Cc2cnc(NC(=O)C3Cc4ccc(C)cc4C(=O)O3)s2)cc1 (stereo not given)	0%	20%	nt	i	nt	-16%
Cc1ccc(CNC(=O)CCS(=O)(=O)c2cc3c4c(c2)CCN4C(=O)CC3)cc1	9%	?	3%	i	-13%	0%
Cc1c(C(=O)Nc2ccc(Oc3ccccc3)cc2)sc2nc3n(c(=O)c12)CCC3	-14%	-5%	18µM*	i	?	-32%
CSc1nc(C(=O)N2CCOc3ccc(CN4CCN(Cc5ccccn5)CC4)cc3C2)cs1	nt	nt	-12%	i	19%[9.04 µM]	nt
Cc1cc(C)cc(NC(=O)c2ccc(CNc3c(N4CCCC4)c(=O)c3=O)cc2)c1	-24%	-22%	-22%	i	-2%	3%
Cc1ccc2nc(NC(=O)C3CCN(S(=O)(=O)c4cc([N+](=O)[O-])ccc4Cl)CC3)sc2c1	-37%	?	6.5µM*	?	9.2µM*	-24%
COC(=O)C(CO)NC(=O)C1CCCN1C(=O)CNC(=O)OCc1ccccc1 (stereo not given)	-2%	6%	-1%	i	4%	-9%
O=C(Nc1ccc(Nc2ccccc2)cc1)Nc1ccccc1Cl	21%	?	7.3µM*	i	18µM*	-43%
Cc1cc(N2CCN(C/C=C/c3ccccc3)CC2)n2ncnc2n1	-30%	-1%	10µM*	i	16µM*	2%
CCc1ccc(NC(=O)C2=CC(c3cccs3)=NS(=O)(=O)N2C)cc1	-2%	13µM*!	16µM*	i	?	-26%
Cc1cc(C)c2c(=O)cc(C(=O)Nc3sc4c(c3C(=O)NCc3ccccc3)CCCC4)oc2c1	nt	-3%	-20%	nt	1%	0%
CCCN1CCC(C(=O)NC(c2ccc(F)cc2)c2ncccc2C)CC1 (stereo not given)	3%	12%	-26%	i	?	-3%
O=C(O)c1ccc(C(=O)Nc2ccc(F)cc2)cc1	14%	14%	1%	i	-1%	-25%
COc1ccc([N+](=O)[O-])cc1NC(=O)C(C)N(C)Cc1cccc(OC)c1OC (stereo not given)	-18%	1%	16µM*	i	21µM*	2%
Cc1ccc(OCC(O)CN2CCOCC2)c(C)c1 (stereo not given)	nt	-10%	-16%	i	-11%	-2%
COC(=O)C1=CN(Cc2cccs2)C=C(C(=O)OC)C1c1ccc(OC)cc1OC	-10%[11.3 µM]	18%	?	nt	-4%	13%
SMILES	ATXN2 expr inh	TGFb SMAD3 inh	DT40 TDP1 no CPT	ATXN viability	DT40 TDP1 CPT	HepG2 tox
CCN(C(=O)CCc1nc(-c2ccc(C)cc2)no1)c1cccc(Cl)c1	13%	13µM*	?	i	21µM*	-2%
C[C@@H](C(=O)Nc1ccc2ccccc2c1)[C@H]1C[C@]1(C)[C@H](NS(=O)(=O)c1ccccc1)c1ccccc1	20%	-24%	21µM*	i	?	-4%
COc1ccc(Br)cc1CN1CCC(N2CCCC2)CC1	-13%	5%	?	i	?	4%
CCCN1CCC(=O)N([C@H](CSc2ccccc2)c2ccccc2)CC1	38%	0%	18µM*	i	13µM*	1%
Cc1cccc(C(=O)Nc2ccc(C(=O)c3ccccc3)cc2)c1	-22%	-13%	?	i	?	-15%
C/C(=N\N=C(N)N)c1ccc(Cl)cc1Cl	?	?	16µM*	i	8.2µM*	-50%
CCOC1=C2[C@@H](CN(S(=O)(=O)c3ccc(C)cc3)[C@H]2c2cccc3ccccc23)[C@H]2C(=O)N(C3CCCCC3)C(=O)[C@H]2C1	15%	-18%	10µM*	i	13µM*	-14%
CCc1cc(C(=O)NC2CCCN(Cc3ccccc3F)C2)n(C)n1 (stereo not given)	-21%	-19%	9.2µM*	i	6.5µM*	-19%
O=c1[nH]c(-c2ccc(F)cc2)nc2c1sc(=S)n2-c1ccccc1	-31%	0%	6.5µM*	i	?	-14%
Cc1ccc(S(=O)(=O)N2CCC(=O)N(C(COCc3cccc(Cl)c3)C(C)C)CC2)cc1 (stereo not given)	-19%	?	21µM*	i	?	2%
Cc1cccc2sc(N(CCCN(C)C)C(=O)CCc3ccccc3)nc12	?	13µM*	?	i	26µM*	-110%
O=C1CC[C@H](N2C(=O)c3ccccc3C2=O)C(=O)N1	2%	30%	4%	i	-6%	-14%
CN(Cc1ccccc1)S(=O)(=O)c1cccs1	4%	6%	-24%	i	-28%	-14%
COc1ccc(CNC(=O)c2cccc(NC(=O)CC3SC(N4CCCCC4)=NC3=O)c2)cc1 (stereo not given)	1%	-7%	-24%	?	-16%	7%
